Sampled rows, rich in hits. Any-hit rate of the full collection: about 4.7%.
SUMO HTRF inh: inhibitors of human SUMOylation (UBC9). inhibition, % at 35 µM. 0.36% of 290,000 active. P63279. HTRF SUMOylation assay, SAE1/SAE2 + UBC9, in vitro; in the data active means inhibition above about 50%, passing the limit was not always enough; inconclusive means no clear call, values can overlap the other calls
eIF4H FP inh: inhibitors of RNA binding by human eIF4H; 0.94% of 290,000 active; Q15056; inhibition, % at 35 µM; eIF4H fluorescence polarization binding assay; AID 2012;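 further: calls also rest on retests at 20 µM and on dose response follow-up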
Efflux pump inh: blocks antifungal efflux pumps in multiplex yeast assay | 0.44% of 330,000 active | inhibition, % at 10 µM | AID 485275 | S. cerevisiae Candida pump triplex, Nile Red efflux;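 active means plate passing quality check with inhibition over a set limit, or well fluorescence over plate mean plus 4 SD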;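 further: Nile Red retained in pooled yeast measured as flow cytometry median fluorescence; higher means more Nile Red kept so more efflux inhibition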
ALR H2O2 inh: inhibitors of human sulfhydryl oxidase ALR; P55789; purified ALR, DTT oxidation, H2O2 HRP-luminol luminescence; inhibition, % (concentration not given with the values); 3.8% of 290,000 active; AID 485317;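 active means mean replicate inhibition above about 79%, with every replicate also reaching it, limit read from the data; inconclusive means only one of the two criteria met; inactive means mean below limit and not every replicate reaching it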
Target sequence (P55789 whole entry, looked up): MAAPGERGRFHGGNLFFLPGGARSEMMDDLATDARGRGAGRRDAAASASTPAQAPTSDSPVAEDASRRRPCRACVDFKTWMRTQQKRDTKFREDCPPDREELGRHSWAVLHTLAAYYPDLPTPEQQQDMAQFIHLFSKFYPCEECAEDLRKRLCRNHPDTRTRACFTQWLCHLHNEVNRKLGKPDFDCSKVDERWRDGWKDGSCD
PABP polyA inh: blocks human PABP binding to poly(A) RNA. P11940. fluorescence polarization. inhibition, % at 35 µM. 1% of 290,000 active. AID 2014;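 further: calls also rest on retests at 20 µM and on dose response follow-up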
MLLE-PAM2 inh: inhibitors of microRNA-mediated deadenylation, human PABP1 MLLE binding. P11940. GST-MLLE / FITC-PAM2 fluorescence polarization. inhibition, % at 20 µM. 0.36% of 360,000 active. AID 588489; in the data active means inhibition above about 35%, passing the limit was not always enough
Large screens that a line does not name were inactive. Unless noted, how the calls were made is not given here.

C/C(=N\N(Cc1ccccc1)c1ccccc1)c1cccnc1	ALR H2O2 inh 99
CC(Cc1c[nH]c2ccccc12)C(=O)NCc1ccco1 (configuration not stated)	eIF4H FP inh 99.0 (no result: ALR H2O2 inh)
COc1cccc(/C=C2\SC(=S)N(NS(=O)(=O)c3ccc(C)cc3)C2=O)c1OC	ALR H2O2 inh 91
CCc1ccc(NC(=O)COC(=O)CCc2nc3cc(S(=O)(=O)N(CC)CC)ccc3n2C)cc1	ALR H2O2 inh 99
CC(=O)Nc1ccc(-c2csc(NC(C)c3ccccc3)n2)cc1 (configuration not stated)	none
COc1ccc(C(=O)N/N=C/c2sc3ccccc3c2O)cc1	eIF4H FP inh inconclusive, ALR H2O2 inh 81.1
O=C(O)c1ccc(Sc2nnc(-c3cccc(Br)c3)o2)c([N+](=O)[O-])c1	ALR H2O2 inh 99
O=C(NCC1CCCO1)c1cc([N+](=O)[O-])ccc1N1CCC(Cc2ccccc2)CC1 (configuration not stated)	none (no result: SUMO HTRF inh, eIF4H FP inh, PABP polyA inh)
CCOC(=O)c1cc2sc(C)cc2n1C(C)C(=O)OCC (configuration not stated)	none
COC(=O)CC(NC(=S)NC(=O)c1ccccc1)c1ccc(Br)cc1 (configuration not stated)	MLLE-PAM2 inh 46
COc1ccc(NC(=O)COc2ccccc2C)cc1S(=O)(=O)N1CCCCC1	none (no result: SUMO HTRF inh, eIF4H FP inh, PABP polyA inh)
COc1cccc(Nc2c(F)c(OC)c(F)c(F)c2C(=O)O)c1	none
COc1cccc(-c2nc(CS(=O)CC(=O)NCc3ccc4c(c3)OCO4)c(C)o2)c1 (configuration not stated)	ALR H2O2 inh 99.0
COc1cccc(N2CCN(Cc3ccsc3)CC2)c1	ALR H2O2 inh 89
CC(=O)c1coc2c1cc(O)c1ccccc12	none
COc1ccccc1-n1c(SCc2cc(=O)oc3cc(O)ccc23)nc2ccccc2c1=O	none
O=C(Oc1cccc2ccccc12)c1cc(Cl)nc2ccccc12	none
CCc1c(O)nc(SCC(=O)Nc2ccccc2)n(-c2ccccc2)c1=O	ALR H2O2 inh 98.9
N#CCC(=O)Nc1ccc(C(=O)OCC(=O)N2CCN(C(=O)c3ccco3)CC2)cc1	ALR H2O2 inh 100 (no result: SUMO HTRF inh, eIF4H FP inh, PABP polyA inh)
O=C(C1CCCN(S(=O)(=O)c2ccc(Br)cc2)C1)N1CCN(Cc2ccccc2)CC1 (configuration not stated)	none
O=C(O)c1cccc(N/N=C(\N=Nc2ccccc2)c2ccccc2)c1	ALR H2O2 inh 98.1 (no result: SUMO HTRF inh, eIF4H FP inh, PABP polyA inh)
COCCn1c(=N)c(C(=O)NCc2ccco2)cc2c(=O)n3cc(C)ccc3nc21	eIF4H FP inh 107, MLLE-PAM2 inh 69
Cc1ccc(Cn2c(=N)c(C(=O)NCc3ccco3)cc3c(=O)n4ccccc4nc32)cc1	eIF4H FP inh 75, PABP polyA inh 60
CCN(CC)CCn1c2c(c(SCC(=O)Nc3cc(C)cc(C)c3)nc1=O)CCC2	none (no result: SUMO HTRF inh, eIF4H FP inh, PABP polyA inh)
CN(C(=O)COC(=O)c1ccc(F)c(S(=O)(=O)N2CCOCC2)c1)C1CCS(=O)(=O)C1 (configuration not stated)	none (no result: SUMO HTRF inh, eIF4H FP inh, PABP polyA inh)
O=C(c1ccc(Cl)c(S(=O)(=O)NCc2cccnc2)c1)N1CCCC1	none (no result: SUMO HTRF inh, eIF4H FP inh, ALR H2O2 inh, PABP polyA inh)
COC(=O)c1cc(NC(=O)c2ccccc2)c(=O)oc1C/C=N\OCc1ccc(Cl)cc1Cl	eIF4H FP inh 72.1, PABP polyA inh 87.1
O=C(COC(=O)/C=C/C(=O)OCC(=O)NC12CC3CC(CC(C3)C1)C2)NC12CC3CC(CC(C3)C1)C2	none
Cc1ccc(CNC(=O)C2CC3Cn4c(nc5cc6ccccc6cc54)C3N2C)o1 (configuration not stated)	none
CCn1c(CCCNC(=O)c2cccs2)nc2ccccc21	ALR H2O2 inh 97.8
O=C1CC(C(=O)N2CCc3ccccc32)CN1c1ccccc1 (configuration not stated)	none
C=CCn1c(N)c(C(=O)Nc2ccccc2)c2nc3ccccc3nc21	SUMO HTRF inh 91
CCN(CC)c1ccc(NC(=O)COC(=O)/C=C/c2nc3ccccc3s2)cc1	ALR H2O2 inh 99
COc1ccc(OC)c(NC(=O)c2ccc(-n3cccn3)nc2)c1	eIF4H FP inh 106, PABP polyA inh 101
CS(=O)(=O)N1CCCC(C(=O)Nc2ccccc2)C1 (configuration not stated)	none
COc1ccc(OC)c(CCNC(=O)c2ccc3c(c2)N(Cc2ccc(F)cc2)CCS3)c1	none
Oc1ccc2c(c1)oc1cc(O)ccc12	ALR H2O2 inh 98.8
Cc1cc2c(SCC(=O)NCC3CCCO3)ncnc2s1 (configuration not stated)	none (no result: Efflux pump inh, ALR H2O2 inh)
COc1ccccc1OCC(=O)Nn1c(=S)[nH]c2ncccc2c1=O	ALR H2O2 inh 90.5, MLLE-PAM2 inh 43.7
CNC(=S)NNc1nc(N2CCOCC2)nc(N2CCOCC2)n1	ALR H2O2 inh 84.9
CCOCCn1c(CN2CCN(c3ccc(F)cc3)CC2)nc2c1c(=O)n(C)c(=O)n2C	ALR H2O2 inh 98.5
C[C@H]1CN([C@@H](C)CO)C(=O)CCCn2nncc2CO[C@@H]1CN(C)C(=O)c1ccc2ccn(C)c2c1	none (no result: SUMO HTRF inh, eIF4H FP inh, Efflux pump inh, ALR H2O2 inh, PABP polyA inh)
COc1ccc(N2CCN(S(=O)(=O)c3c(C)nc4sccn4c3=O)CC2)cc1	ALR H2O2 inh 84
CC(=O)c1ccc(NC(=S)Nc2ccc3[nH]c(=O)[nH]c3c2)cc1	none
Cc1cc(Br)ccc1NCc1ccccn1	ALR H2O2 inh 98

Assay outcomes from PubChem BioAssay.
